Screening results as filed in PubChem.
NS1 inh = inhibitors of influenza NS1 protein function; Potency, µM (series often up to 46.1 µM), without a hit: at the highest dose activity, positive = more growth; 270,000 compounds, 0.4% hits; AID 2326; calls by dose curve; note: potency is the fitted concentration of half-maximal effect; actives are rising curves; nearly all actives have a fitted effect of over 50% in size
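OD600 was taken as the measure of yeast growth restored by compound in an NS1-expressing S. cerevisiae strain. Cells had been washed out of glucose medium and diluted 1:100 into galactose -URA medium, pH 6.0.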
Pf growth 48h = inhibits P. falciparum growth in the first generation, 48 h; P. falciparum luciferase growth in erythrocytes, 48 h; Potency, µM (highest dose often 28.7 µM), without a hit: at the highest dose activity change, negative = inhibition, usual class: inhibitors; 310,000 compounds, 5.9% hits; note: potency is the fitted concentration of half-maximal effect; % is set by controls: 0 for no effect and ±100 for the full control effect
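First compound was added to culture medium, then infected red cells at 0.1% parasitemia and 2% hematocrit (final). After incubation at 37 C under 5% CO2, luciferase detection reagent was dispensed and light output recorded.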
Pf growth 96h = P. falciparum growth inhibition at 96 hours. P. falciparum luciferase reporter growth, 96 h. Potency, µM (doses to about 28.7 µM), for the others: at the top dose activity change, negative = inhibition, usual class: inhibitors. 320,000 compounds, 6.9% hits. AID 504834; note: potency is the fitted concentration of half-maximal effect; % is set by controls: 0 for no effect and ±100 for the full control effect
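Compounds incubated with erythrocytes infected by luciferase-expressing P. falciparum (2% hematocrit, 0.05% parasitemia final) for 96 hours, 37 C in 5% CO2. Growth inhibition scored as decreased luciferase luminescence.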
SARS PLP yeast = inhibitors of SARS-CoV papain-like protease in yeast; AID 485353; S. cerevisiae expressing SARS-CoV PLpro, growth rescue; Potency, µM (series often up to 32.9 µM), without a hit: at the top dose activity, positive = growth rescue, most hits filed as activators; 330,000 compounds, 0.19% hits; calls by dose curve; note: potency is the fitted concentration of half-maximal effect; 0% is about no effect; nearly all actives have a fitted effect of over 55% in size
CHX counter = counter-screen hit for Shiga toxin inhibitors, cycloheximide; cell reporter, cycloheximide protein synthesis inhibition counterscreen; max response, %; 300,000 compounds, 12% hits; in the data active = max response mostly above about 13%, no sharp cut-off; inactive = mostly below about 14%; note: read at 38.3 µM for the half of the compounds with a filed dose; 0% is about no effect
Shiga inhibitor = inhibitors of Shiga toxin in Vero cells | Vero cells, Shiga toxin protein synthesis inhibition reporter | inhibition, % at 38.7 µM | 290,000 compounds, 9.2% hits; in the data active = inhibition mostly above about 28%, no sharp cut-off; inactive = mostly below about 43%; note: 0% is about no effect
An asterisk follows results filed as active; [ ] = dose if it differs, or a comment. Sampled rows, rich in hits. Any-hit rate of the full collection: about 21%. Unless noted, calls come from the whole dose curve; as a rule, active = well fitted inhibition curve with a large enough effect; inconclusive = small, poorly fitted or top-dose-only effect, or another doubt; inactive = no such curve, though single readings can be large or run the other way.

What do the screens show for `CCCN1CCC(=O)N([C@H](CSc2ccc(C)cc2)CC(C)C)CC1`?
NS1 inh: -5%; Pf growth 48h: inconclusive; Pf growth 96h: -78%; SARS PLP yeast: 1%; CHX counter: 71*; Shiga inhibitor: 62*

Results for Cc1cc(C(=O)Nc2ccc(Cl)cc2)n(-c2ccccc2)n1 ?
NS1 inh: -4%; Pf growth 48h: 21%; Pf growth 96h: inconclusive; SARS PLP yeast: -2%; CHX counter: 19*; Shiga inhibitor: 31

Results for CCCOC1CCCN(C(=O)c2ccc(OC)c(OC3CCN(C(C)C)CC3)c2)C1 (configuration not stated) ?
NS1 inh: -13%; Pf growth 48h: 29%; Pf growth 96h: 26%; SARS PLP yeast: 5%; CHX counter: 19*; Shiga inhibitor: 20

How did Cc1nnc(NC(=O)CSc2ccccn2)s1 do in these assays?
NS1 inh: 0%; Pf growth 48h: 7%; Pf growth 96h: 13µM*; SARS PLP yeast: -2%; CHX counter: 1; Shiga inhibitor: 21

How did CCOC(=O)N/N=C(\CCC(=O)O)c1cccs1 do in these assays?
NS1 inh: 2%; Pf growth 48h: 4%; Pf growth 96h: 24%; SARS PLP yeast: 1%; CHX counter: 17*; Shiga inhibitor: 35*

Results for N=c1c2c(ncn1Cc1ccco1)Oc1ccc3ccccc3c1C2c1ccccc1 (configuration not stated) ?
NS1 inh: inconclusive; Pf growth 48h: 10µM*; Pf growth 96h: inconclusive; SARS PLP yeast: -33%; CHX counter: 20*; Shiga inhibitor: active

What do the screens show for `CCN(CC)C(=O)CSc1nc2c(sc(=S)n2-c2ccc(C)cc2C)c(=O)[nH]1`?
NS1 inh: 9%; Pf growth 48h: inconclusive; Pf growth 96h: inconclusive; SARS PLP yeast: 1%; CHX counter: -2; Shiga inhibitor: 34

How did CCOC(=O)c1cc2c(=O)n3ccccc3nc2n(CCCOC)c1=NC(C)=O do in these assays?
NS1 inh: -6%; Pf growth 48h: -13%; Pf growth 96h: 10µM*; SARS PLP yeast: -1%; CHX counter: -2; Shiga inhibitor: -14

How did O=C(c1cccc2nc3ccccc3nc12)N1CCOCC1 do in these assays?
NS1 inh: 1%; Pf growth 48h: 6%; Pf growth 96h: 9%; SARS PLP yeast: 0%; CHX counter: -1; Shiga inhibitor: 8

Results for COC(=O)CC1(C(=O)OC)Oc2ccc(Br)cc2C(=O)N1c1cc(Cl)cc(Cl)c1 (configuration not stated) ?
NS1 inh: -1%; Pf growth 48h: 5.2µM*; Pf growth 96h: 9.3µM*; SARS PLP yeast: -2%; CHX counter: -1; Shiga inhibitor: -4

How did CCc1ccc(N2C(=O)CC(=O)NC2=O)cc1 do in these assays?
NS1 inh: 9%; Pf growth 48h: 4%; Pf growth 96h: -24%; SARS PLP yeast: 6%; CHX counter: -2; Shiga inhibitor: -4

How did COc1cccc(/C=N/Nc2nn3cnnc3c3ccccc23)c1O do in these assays?
NS1 inh: 13%; Pf growth 48h: inconclusive; Pf growth 96h: 0.33µM*; SARS PLP yeast: -3%; CHX counter: -1; Shiga inhibitor: 0

Results for COC(=O)c1ccccc1NC(=O)COC(=O)[C@H](C)NC(N)=O ?
NS1 inh: 1%; Pf growth 48h: inconclusive; Pf growth 96h: inconclusive; SARS PLP yeast: -1%; CHX counter: 9; Shiga inhibitor: 14

How did O=C(Cn1nnc(-c2ccc(N3CCOCC3)cc2)n1)N1CCOCC1 do in these assays?
NS1 inh: 1%; Pf growth 48h: 129%; Pf growth 96h: 268%; SARS PLP yeast: 0%; CHX counter: 34*; Shiga inhibitor: 34*

What do the screens show for `CCn1c(CNc2ccc(C(=O)O)cc2)nc2ccccc21`?
NS1 inh: 6%; Pf growth 48h: 10%; Pf growth 96h: 3%; CHX counter: -7; Shiga inhibitor: -2

Results for CN(c1cccc(NC(=O)c2cccc([N+](=O)[O-])c2)c1)S(C)(=O)=O ?
NS1 inh: 10%; Pf growth 48h: inconclusive; Pf growth 96h: 39%; SARS PLP yeast: inconclusive; CHX counter: 27*; Shiga inhibitor: 35

Results for Clc1ccc(-c2csc(Nc3ccccc3)[n+]2Cc2ccco2)c(Cl)c1 ?
NS1 inh: -3%; Pf growth 48h: 12µM*; Pf growth 96h: inconclusive; SARS PLP yeast: -14%; CHX counter: 48*; Shiga inhibitor: 110*

Results for O=S(=O)(Nc1cc(S(=O)(=O)N2CCOCC2)ccc1NCC1CCCO1)c1ccccc1F (configuration not stated) ?
Pf growth 48h: -3%; Pf growth 96h: 12%; SARS PLP yeast: -1%

What do the screens show for `COc1cccc(-c2nc(NCc3cccnc3)c3ccccc3n2)c1O`?
NS1 inh: 0%; Pf growth 48h: 12µM*; Pf growth 96h: inconclusive; SARS PLP yeast: 1%; CHX counter: 19*; Shiga inhibitor: 37

What do the screens show for `Cc1ccccc1OCCn1c(C)nc2ccccc21`?
NS1 inh: -1%; Pf growth 48h: inconclusive; Pf growth 96h: -29%; SARS PLP yeast: 1%; CHX counter: -1

Results for CCN(CC)CCOC(=O)c1ccc(NC(=O)CCCN2C(=O)/C(=C\c3cccs3)SC2=S)cc1 ?
NS1 inh: inconclusive; Pf growth 48h: 2.3µM*; Pf growth 96h: 4.1µM*; SARS PLP yeast: 1%; CHX counter: 10; Shiga inhibitor: -11

How did CC(C)(C)OC(=O)NCCCC[C@H](NC(=O)c1nc[nH]c1C(=O)N1CCN(c2ccccc2)CC1)C(=O)OC(C)(C)C do in these assays?
NS1 inh: -2%; Pf growth 48h: 12µM*; Pf growth 96h: 13µM*; SARS PLP yeast: 1%; CHX counter: -5; Shiga inhibitor: 3

Results for Cc1cccc(NC(=O)C(C)SCc2nc3sc4c(c3c(=O)[nH]2)CCCC4)n1 (configuration not stated) ?
Pf growth 48h: inconclusive; Pf growth 96h: 20%; SARS PLP yeast: 3%

Results for CCOC(=O)c1cn(CC)c2cc(Cl)c([N+](=O)[O-])cc2c1=O ?
NS1 inh: 2%; Pf growth 48h: 13µM*; Pf growth 96h: inconclusive; SARS PLP yeast: -1%; CHX counter: -3; Shiga inhibitor: -10

What do the screens show for `COc1ccc(C(=O)Nc2nnc(CCS(=O)(=O)c3ccc(C)cc3)s2)cc1`?
Pf growth 48h: 22%; Pf growth 96h: 74%; SARS PLP yeast: 0%; CHX counter: 7; Shiga inhibitor: 42

What do the screens show for `COc1ccc(N(C(=O)c2csnn2)C(C(=O)NC2CCCC2)c2ccccc2)cc1` (configuration not stated)?
NS1 inh: 8%; Pf growth 48h: 0%; Pf growth 96h: -24%; SARS PLP yeast: 1%; CHX counter: 27; Shiga inhibitor: -11

How did CSc1ccccc1OCc1cc(C(=O)N(C)C(C)c2nc(C)cs2)no1 (configuration not stated) do in these assays?
NS1 inh: -10%; Pf growth 48h: -1%; Pf growth 96h: 20%; SARS PLP yeast: 0%; CHX counter: 18*; Shiga inhibitor: 20

How did COc1cc(CNCCc2ccccc2)ccc1OCc1ccc(Cl)nc1 do in these assays?
NS1 inh: -8%; Pf growth 96h: -100%; SARS PLP yeast: 10%[6.58 µM]; CHX counter: 9; Shiga inhibitor: 35
